Source: PubChem BioAssay (Tox21)
Inconclusive results are not listed. A call without a number means that no potency is given here. Unmarked numbers belong to inactive results. Active and inactive are the calls of the source. Unless noted, calls come from the whole dose curve; as a rule, active = well fitted curve in the direction sought with a large enough effect in the repeat runs; inconclusive = weak or mixed curves; inactive = no such curve, though single readings can be large; an effect the other way counts as inactive or inconclusive.

Tests used:
[1] = qHTS assay to identify small molecule agonists of the vitamin D receptor (VDR) signaling pathway - cell viability counter screen (AID 743224); note: series mostly up to about 63 µM; nearly all actives have a fitted effect of over 50% in size
Procedure, shortened: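 VDR-bla cells, 4 h after plating, exposed to compounds for 16 h at 37C; viability then read in the same wells as CellTiter-Glo luminescence after 30 min at room temperature, following the bla FRET read.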

[2] = qHTS assay to identify small molecule antagonists of the vitamin D receptor (VDR) signaling pathway - cell viability counter screen (AID 743225); note: nearly all actives have a fitted effect of over 50% in size
Procedure, shortened: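 VDR-UAS-bla HEK 293T cells were plated and incubated 4 h at 37C, then dosed with compound plus 3 nM (final) 1-alpha,25-dihydroxyvitamin D3 for 16 h. After the 2 h beta-lactamase read, viability in the same wells was read as CellTiter-Glo luminescence after 30 min at room temperature.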

[3] = qHTS assay to identify small molecule agonists of the NFkB signaling pathway (AID 1159509; active = well fitted curve in the direction sought with a large enough effect in the signal ratio in the repeat runs, not every such curve was filed as active; the % refers to the signal ratio; note: series mostly up to about 61 µM)
Procedure, shortened: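 NFkB-bla ME-180 cells carry a beta-lactamase reporter under an NF-kB response element. They were plated overnight, then exposed to compounds for 5 h at 37 C. Read-out is LiveBLAzer FRET after 1.5 hr at room temperature (405 nm excitation; 460/530 nm emission).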

[4] = qHTS assay to identify small molecule agonists of the NFkB signaling pathway - cell viability counter screen (AID 1159515; calls by dose curve; note: series mostly up to about 61 µM; nearly all actives have a fitted effect of over 55% in size)
Procedure, shortened: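 NFkB-bla ME-180 cells, 2,000/well, plated overnight at 37 C; compound added for 5 hr at 37 C. Viability read in the same wells as the bla reporter, by CellTiter-Glo luminescence after 30 min at room temperature.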

[5] = qHTS assay to identify small molecule agonists of the endoplasmic reticulum stress response signaling pathway (AID 1159516; active = well fitted activation curve with a large enough effect in the signal ratio in the repeat runs, not every such curve was filed as active; the % refers to the signal ratio)
Procedure, shortened: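 CellSensor ESRE-bla HeLa cells, 1,500 per well, plated overnight, then exposed to compounds for 5 hr at 37 C. Beta-lactamase reporter read with LiveBLAzer B/G FRET substrate after 2 hr at room temperature, 405 nm excitation, 460 and 530 nm emission.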

[6] = qHTS assay to identify small molecule agonists of the endoplasmic reticulum stress response signaling pathway - cell viability counter screen (AID 1159517; calls by dose curve;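 note: HeLa cells carrying an ER stress response element beta-lactamase reporter; series mostly up to about 61 µM; nearly all actives have a fitted effect of over 50% in size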)
Procedure, shortened: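 HeLa cells carrying an ESRE-driven beta-lactamase reporter receive compound for 5 hr at 37 C. Cell viability is then gauged with CellTiter-Glo by luminescence, 30 min at room temperature.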

[7] = qHTS assay to identify small molecule antagonists of the retinoid-related orphan receptor gamma (ROR-gamma) signaling pathway - cell viability counter screen (AID 1159520); note: nearly all actives have a fitted effect of over 50% in size
Procedure, shortened: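 Cytotoxicity was read from cellular ATP (CellTiter-Glo luminescence) after 16 hr at 37 C with 1 uM doxycycline induction. The inducer was added 2 hr after compound transfer to Tet-on ROR gamma CHO cells.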

[8] = target: Nuclear receptor ROR-gamma (Homo sapiens) (UniProt P51449); experiment: qHTS assay to identify small molecule antagonists of the retinoid-related orphan receptor gamma (ROR-gamma) signaling pathway (AID 1159521; note: nearly all actives have a fitted effect of over 50% in size; note: potency is the fitted concentration of half-maximal effect;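 for activity change, negative = inhibition: CHO cells with doxycycline inducible ROR-gamma driving an RORE luciferase reporter; top concentration of the series differs between compounds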)
Procedure, shortened: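 Tet-on ROR-gamma CHO cells with ROR response element-luciferase reporter; compounds added 2 hr before 1 uM doxycycline induction, then 16 hr at 37 C. Antagonism scored as decreased ONE-Glo luminescence.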

[9] = qHTS assay to identify small molecule agonists of the AP-1 signaling pathway - cell viability counter screen (AID 1159525; calls by dose curve; note: nearly all actives have a fitted effect of over 55% in size)
Procedure, shortened: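 Luminescent ATP readout (Cell Titer Glo, 30 min RT), normalised to DMSO and tetra n-octyl ammonium bromide controls. Cells were ME-180 AP-1-bla in 0.5% dialyzed FBS Opti-MEM, with a 5 h, 37 °C compound exposure.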

[10] = qHTS assay to identify small molecule agonists of the AP-1 signaling pathway (AID 1159526; calls by dose curve)

For `ICCc1ccccc1`, the Potency [1] was “inactive”, the Potency [2] was “inactive” and the outcome [3] was “inactive”. For the same compound, the outcome [4] was “inactive”, the outcome [5] was “inactive” and the outcome [6] was “inactive”. For the same compound, the Potency [7] was “inactive”, the Potency [8] was 59.9 µM (active) and the outcome [9] was “inactive”.

With `CC(C)=CCC[C@](C)(O)[C@@H]1CC=C(C)CC1` the Potency [2] was “inactive”, the outcome [3] was “inactive” and the outcome [4] was “inactive”. The outcome [5] was “inactive”, the outcome [6] was “inactive” and the Potency [7] was “inactive”. The Potency [8] was “inactive” and the outcome [9] was “inactive”.

For `Cc1ccccc1C(=O)Nc1ccc(C(=O)N2CCCC(O)c3cc(Cl)ccc32)c(C)c1` (stereo not drawn), the Potency [2] was “inactive”, the outcome [3] was “inactive” and the outcome [4] was “inactive”. For the same compound, the outcome [5] was “inactive”, the outcome [6] was “inactive” and the Potency [7] was “inactive”. The Potency [8] was “inactive” and the outcome [9] was “inactive”.

For `CCCCCCCOC(=O)CCC`, the Potency [1] was “inactive”, the outcome [3] was “inactive” and the outcome [4] was “inactive”. The outcome [5] was “inactive”, the outcome [6] was “inactive” and the Potency [7] was “inactive”. For the same compound, the Potency [8] was “inactive” and the Potency [10] was “inactive”.

For `COc1ccc(S(=O)(=O)Nc2nnc(CC(C)C)s2)cc1`, the Potency [1] was “inactive”, the Potency [2] was “inactive” and the outcome [3] was “inactive”. The outcome [4] was “inactive”, the outcome [5] was “inactive” and the outcome [6] was “inactive”. For the same compound, the Potency [7] was “inactive”, the Potency [8] was “inactive” and the Potency [10] was “inactive”.

With `O=Cc1ccc(F)c(Br)c1` the Potency [1] was “inactive”, the Potency [2] was “inactive” and the outcome [3] was “inactive”. For the same compound, the outcome [4] was “inactive”, the outcome [5] was “inactive” and the outcome [6] was “inactive”. For the same compound, the Potency [7] was “inactive”, the Potency [8] was “inactive” and the Potency [10] was “inactive”.

For `CCN(CC)CCOc1ccc(Cc2ccccc2)cc1`, the Potency [2] was “inactive”, the outcome [3] was “inactive” and the outcome [4] was “inactive”. For the same compound, the outcome [5] was “inactive”, the outcome [6] was “inactive” and the Potency [7] was “inactive”. For the same compound, the Potency [8] was “inactive” and the outcome [9] was “inactive”.

In the case of `NC1=NCC2c3ccccc3Cc3ccccc3N12` (stereo not drawn), the Potency [1] is reported as “inactive”, the Potency [2] is reported as “inactive” and the outcome [3] is reported as “inactive”. The outcome [4] was “inactive”, the outcome [5] was “inactive” and the outcome [6] was “inactive”. For the same compound, the Potency [7] was “inactive”, the Potency [8] was “inactive” and the Potency [10] was “inactive”.

With `CN(C)CCOc1ccccc1Cc1ccccc1` the Potency [1] was “inactive”, the Potency [2] was “inactive” and the outcome [3] was “inactive”. For the same compound, the outcome [4] was “inactive”, the outcome [5] was “inactive” and the outcome [6] was “inactive”. For the same compound, the Potency [7] was “inactive”, the Potency [8] was “inactive” and the outcome [9] was “inactive”.

In the case of `O=C1CCCCC1C1CCCCC1` (stereo not drawn), the Potency [1] is reported as “inactive”, the Potency [2] is reported as “inactive” and the outcome [3] is reported as “inactive”. The outcome [4] was “inactive”, the outcome [5] was “inactive” and the outcome [6] was “inactive”. The Potency [7] was “inactive”, the Potency [8] was “inactive” and the Potency [10] was “inactive”.

For `O=C(O)CN(CCN(CC(=O)O)CC(=O)O)CCN(CC(=O)O)CC(=O)O`, the Potency [1] was “inactive”, the Potency [2] was “inactive” and the outcome [3] was “inactive”. The outcome [4] was “inactive”, the outcome [5] was “inactive” and the outcome [6] was “inactive”. For the same compound, the activity, negative = cytotoxicity [7] was 4.04% [at 19 µM], the activity change, negative = inhibition [8] was -6.39% [at 19 µM] and the activation [10] was -0.136% [at 15.8 µM].

In the case of `CCN(CC)CC1CCCCN1CC(=O)N1c2ccccc2C(=O)Nc2cccnc21` (stereo not drawn), the Potency [1] is reported as “inactive”, the Potency [2] is reported as “inactive” and the outcome [3] is reported as “inactive”. For the same compound, the outcome [4] was “inactive”, the outcome [5] was “inactive” and the outcome [6] was “inactive”. For the same compound, the Potency [7] was “inactive”, the Potency [8] was “inactive” and the outcome [9] was “inactive”.

With `Cc1c[nH]c(=S)[nH]c1=O` the Potency [2] was “inactive”, the outcome [3] was “inactive” and the outcome [4] was “inactive”. For the same compound, the outcome [5] was “inactive”, the outcome [6] was “inactive” and the Potency [7] was “inactive”. For the same compound, the Potency [8] was “inactive” and the outcome [9] was “inactive”.

With `C=CCc1cc(OC)c(O)c(C(=O)NCCO)c1` the Potency [1] was “inactive”, the Potency [2] was “inactive” and the outcome [3] was “inactive”. The outcome [4] was “inactive”, the outcome [5] was “inactive” and the outcome [6] was “inactive”. For the same compound, the Potency [7] was “inactive”, the Potency [8] was “inactive” and the Potency [10] was “inactive”.

In the case of `CCCCCCCCc1ccc(S(=O)(=O)O)cc1`, the Potency [2] is reported as “inactive”, the outcome [3] is reported as “inactive” and the outcome [4] is reported as “inactive”. For the same compound, the outcome [5] was “inactive”, the outcome [6] was “inactive” and the Potency [7] was “inactive”. The Potency [8] was “inactive” and the outcome [9] was “inactive”.

In the case of `NS(=O)(=O)c1cc(-c2nn[nH]n2)c(NCc2cccs2)cc1Cl`, the Potency [1] is reported as “inactive”, the Potency [2] is reported as “inactive” and the outcome [3] is reported as “inactive”. For the same compound, the outcome [4] was “inactive”, the outcome [5] was “inactive” and the outcome [6] was “inactive”. For the same compound, the Potency [7] was “inactive”, the Potency [8] was “inactive” and the Potency [10] was “inactive”.

With `CC(C)c1ccccc1` the Potency [2] was “inactive”, the outcome [3] was “inactive” and the outcome [4] was “inactive”. For the same compound, the outcome [5] was “inactive”, the outcome [6] was “inactive” and the Potency [7] was “inactive”. For the same compound, the Potency [8] was “inactive” and the outcome [9] was “inactive”.

With `CCCCCCCCCC#N` the Potency [2] was “inactive”, the outcome [3] was “inactive” and the outcome [4] was “inactive”. The outcome [5] was “inactive”, the outcome [6] was “inactive” and the Potency [7] was “inactive”. For the same compound, the Potency [8] was “inactive” and the outcome [9] was “inactive”.

In the case of `OCc1c2ccccc2cc2ccccc12`, the Potency [2] is reported as “inactive”, the outcome [3] is reported as “inactive” and the outcome [4] is reported as “inactive”. For the same compound, the outcome [5] was “inactive”, the outcome [6] was “inactive” and the Potency [7] was “inactive”. For the same compound, the Potency [8] was “inactive” and the outcome [9] was “inactive”.

With `CC(C)CC(=O)OCc1ccccc1` the Potency [1] was “inactive”, the Potency [2] was “inactive” and the outcome [3] was “inactive”. For the same compound, the outcome [4] was “inactive”, the outcome [5] was “inactive” and the outcome [6] was “inactive”. For the same compound, the Potency [7] was “inactive”, the Potency [8] was “inactive” and the Potency [10] was “inactive”.

In the case of `NC/C=C/C(=O)O`, the Potency [1] is reported as “inactive”, the Potency [2] is reported as “inactive” and the outcome [3] is reported as “inactive”. The outcome [4] was “inactive”, the outcome [5] was “inactive” and the outcome [6] was “inactive”. The Potency [7] was “inactive”, the Potency [8] was “inactive” and the Potency [10] was “inactive”.

For `CCOC(=O)C(Br)c1ccccc1` (stereo not drawn), the Potency [1] was “inactive”, the Potency [2] was “inactive” and the outcome [3] was “inactive”. For the same compound, the outcome [4] was “inactive”, the outcome [5] was “inactive” and the outcome [6] was “inactive”. The Potency [7] was “inactive”, the Potency [8] was “inactive” and the Potency [10] was “inactive”.

With `CCCCCOc1ccc(C2SC(=O)NC2=O)cc1OCC` (stereo not drawn) the outcome [3] was “inactive”, the outcome [4] was “inactive” and the outcome [5] was “inactive”. For the same compound, the outcome [6] was “inactive”, the Potency [7] was “inactive” and the Potency [8] was “inactive”. The Potency [10] was “inactive”.

In the case of `CCCCCCCCOC(=O)CCCCCCCCC(=O)OCCCCCCCC`, the Potency [1] is reported as “inactive”, the Potency [2] is reported as “inactive” and the outcome [3] is reported as “inactive”. The outcome [4] was “inactive”, the outcome [5] was “inactive” and the outcome [6] was “inactive”. For the same compound, the Potency [7] was “inactive”, the Potency [8] was “inactive” and the Potency [10] was “inactive”.

For `COC(=O)N[C@H](C(=O)N[C@@H](Cc1ccccc1)[C@@H](O)CN(Cc1ccc(-c2ccccn2)cc1)NC(=O)[C@@H](NC(=O)OC)C(C)(C)C)C(C)(C)C`, the Potency [1] was “inactive”, the Potency [2] was “inactive” and the outcome [3] was “inactive”. The outcome [4] was “inactive”, the outcome [5] was “inactive” and the outcome [6] was “inactive”. The Potency [7] was “inactive”, the outcome [9] was “inactive” and the Potency [10] was “inactive”.

In the case of `COc1ccccc1N1CCN(CCCNc2cc(=O)n(C)c(=O)n2C)CC1`, the Potency [1] is reported as “inactive”, the Potency [2] is reported as “inactive” and the outcome [3] is reported as “inactive”. For the same compound, the outcome [4] was “inactive”, the outcome [5] was “inactive” and the outcome [6] was “inactive”. The Potency [7] was “inactive”, the outcome [9] was “inactive” and the Potency [10] was “inactive”.
